Measured values published in PubChem BioAssay (Tox21).
“And” between values parts separate entries of the source, which are not always exact repeats. Identical values can stand only once. Results filed as inconclusive are left out. A structure can be active in one record and inactive in another. The source made the active and inactive calls. Unless noted, the call rests on the fitted dose curve; in most records, active means well fitted curve in the direction sought with a large enough effect in the repeat runs; inconclusive means weak or mixed curves; inactive means no such curve, though single readings can be large; an effect the other way counts as inactive or inconclusive.

What was measured:
[1] = qHTS assay to identify small molecule agonists of the progesterone receptor (PR) signaling pathway - cell viability counter screen (AID 1346799; calls by dose curve; further: nearly all actives have a fitted effect of over 45% in size; further: potency means the concentration at half of the fitted maximal effect)
Summary of the method: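 Cytotoxicity measured by CellTiter-Glo luminescence (30 min, RT) in the same wells as the PR beta-lactamase agonist read. Those HEK293T cells had 16 h compound treatment at 37 C in 2% charcoal-stripped FBS medium.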

[2] = qHTS assay to identify small molecule agonists of the TGF-beta/Smad signaling pathway - cell viability counter screen (AID 1346829); further: top concentration of the series differs between compounds; nearly all actives have a fitted effect of over 45% in size
Summary of the method: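 Compound-treated SBE-bla HEK 293T cells (5 hr, 37 C) were assessed for viability with CellTiter-Glo in parallel with the reporter read.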

[3] = qHTS assay to identify small molecule agonists of the TGF-beta/Smad signaling pathway (AID 1346859; active means well fitted activation curve with a large enough effect in the signal ratio in the repeat runs, not every such curve was filed as active; the % refers to the signal ratio; further: series mostly up to about 77 µM)
Summary of the method: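 Fluorescence (ex 405 nm; em 460 and 530 nm) was read 2 h after LiveBLAzer FRET substrate at RT. The preceding compound treatment of overnight-plated SBE-bla HEK293T cells lasted 5 h at 37 C.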

[4] = Human pregnane X receptor (PXR) small molecule agonists, qHTS cell viability counter screen (AID 1346977); further: nearly all actives have a fitted effect of over 50% in size
Summary of the method: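 Same-well viability read: CellTiter-Fluor added after 23 hr compound exposure, fluorescence measured 1 hr later. Cells were PXR-Luc HepG2 seeded at 2,000/well in 5% charcoal-stripped FBS medium, rested 5 hr before dosing at 37 C.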

[5] = Caspase-3/7 induction in HepG2 cells by small molecules, qHTS assay (AID 1346978); further: nearly all actives have a fitted effect of over 15% in size
Summary of the method: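 Caspase-3/7 induction was measured by Caspase-Glo 3/7 luminescence (30 min, room temperature) after a 17 hr compound exposure of wild-type HepG2 cells seeded at 2,000 per well and pre-incubated 5 hr.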

[6] = Caspase-3/7 induction in CHO-K1 cells by small molecules, qHTS cell viability counter screen (AID 1346979); further: nearly all actives have a fitted effect of over 35% in size; further: potency means the concentration at half of the fitted maximal effect
Summary of the method: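 Cytotoxicity counter screen: CellTiter-Fluor added to compound-treated wild-type CHO-K1 cells at 16 h (37C, 5% CO2), fluorescence measured 1 h later; same wells as caspase-3/7 measurement.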

[7] = Caspase-3/7 induction in CHO-K1 cells by small molecules, qHTS assay (AID 1346980); further: nearly all actives have a fitted effect of over 15% in size
Summary of the method: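 Luminescent Caspase-Glo 3/7 read (30min, room temperature) quantified apoptosis induction. Cells were wild-type CHO-K1, treated with compound for 17hr at 37 C and 5% CO2.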

[8] = Caspase-3/7 induction in HepG2 cells by small molecules, qHTS cell viability counter screen (AID 1346981); further: series mostly up to about 92 µM; nearly all actives have a fitted effect of over 30% in size
Summary of the method: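 HepG2, WT, 2,000 cells/well; 5 hr pre-incubation 37 C/5% CO2; compound pin-transferred from DMSO; 16 hr exposure; CellTiter-Fluor, 1 hr; fluorescence read.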

[9] = target: Nuclear receptor subfamily 1 group I member 2 (Homo sapiens) (UniProt O75469); test: Human pregnane X receptor (PXR) small molecule agonists, qHTS assay (AID 1346982); further: nearly all actives have a fitted effect of over 35% in size; further: potency means the concentration at half of the fitted maximal effect
Summary of the method: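 Luciferase signal from ONE-Glo (30 min, room temperature) measured activation of hPXR-driven CYP3A4 reporter expression in PXR-Luc HepG2 cells treated with compounds for 24 hr at 37 C.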

[10] = target: Acetylcholinesterase (Homo sapiens) (UniProt P22303); test: Acetylcholinesterase (AChE) small molecule antagonists: fluorescence cell-based qHTS assay (AID 1347398; calls by dose curve; further: nearly all actives have a fitted effect of over 50% in size); conditions: Potency: AChE activity
Summary of the method: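 Read-out is Thiolite Green fluorescence at Ex/Em = 490/520 nm, formed by reaction with thiocholine released when cellular AChE in SH-SY5Y cells hydrolyzes acetylthiocholine. Compounds were preincubated 30 min at 37 C before substrate.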

[11] = target: Acetylcholinesterase (Homo sapiens) (UniProt P22303); test: Acetylcholinesterase (AChE) small molecule antagonists: enzyme-based qHTS assay with human liver microsomes (AID 1347399; calls by dose curve; further: nearly all actives have a fitted effect of over 60% in size); conditions: Potency: qHTS inhibition
Summary of the method: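 Recombinant human AChE (50 mU/mL in the enzyme mix) and human liver microsomes (0.25 mg/mL final) were preincubated with compound and NADPH (0.25 mg/mL final) for 30 min at 37 C. Acetylthiocholine/DTNB was then added; thiocholine was read colorimetrically after 10 min at room temperature.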

[12] = target: Nuclear receptor subfamily 1 group I member 2 (Rattus norvegicus) (UniProt Q9R1A7); test: Rat pregnane X receptor (rPXR) activation by small molecules, qHTS assay (AID 1346983); conditions: rPXR luciferase reporter cells, One-Glo luminescence, 24 h; stronger effect = higher value; further: nearly all actives have a fitted effect of over 20% in size
Summary of the method: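 Luminescent readout (One-Glo luciferase, 30 min room temperature) followed 24 hr compound treatment at 37 C of rPXR cells plated 2,000 per well and preincubated 5hr; qHTS format with compounds delivered in DMSO.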

[13] = target: Nuclear receptor subfamily 1 group I member 2 (Homo sapiens) (UniProt O75469); test: CYP3A4 induction through human pregnane X receptor (PXR) by small molecules, qHTS assay (AID 1346984); further: nearly all actives have a fitted effect of over 40% in size
Summary of the method: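 Luminescence readout: luciferase signal after One-Glo (30 min, room temperature), following 3 h at 37C with 3uM final Luciferin-IPA P450 substrate. Cells were DPX-2 (HepG2, PXR/CYP3A4-luc co-transfected) dosed for 24 h.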

[14] = target: Nuclear receptor subfamily 1 group I member 2 (Homo sapiens) (UniProt O75469); test: Human pregnane X receptor (PXR) activation by small molecules, qHTS assay (AID 1346985); further: nearly all actives have a fitted effect of over 40% in size
Summary of the method: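 DPX-2 cells (HepG2 co-transfected with a PXR response element and a CYP3A4-promoter luciferase construct) were seeded at 2,000 per well, rested 5 hr at 37C, then exposed to DMSO-dissolved compounds for 24 hr. Activation was read as luciferase luminescence.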

[15] = target: Acetylcholinesterase (Homo sapiens) (UniProt P22303); test: Acetylcholinesterase (AChE) small molecule antagonists: enzyme-based qHTS assay (AID 1347397; calls by dose curve; further: nearly all actives have a fitted effect of over 55% in size); conditions: Potency: AChE enzyme activity inhibition
Summary of the method: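 rhAChE 50 mU/mL (dispensed) + cpd or DMSO, 30 min RT; add DTNB/acetylthiocholine cocktail, 10 min RT; colorimetric thiocholine readout. qHTS, 1536-well format.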

[16] = target: Thyrotropin-releasing hormone receptor (Homo sapiens) (UniProt P34981); test: qHTS assay to identify small molecule antagonists of the thyrotropin-releasing hormone receptor (TRHR) signaling pathway (AID 1346877; active means well fitted inhibition curve with a large enough effect in the repeat runs, not every such curve was filed as active; further: series mostly up to about 51 µM)
Summary of the method: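 Intracellular calcium fluorescence, read kinetically every second over 3 min, reports TRH-evoked signalling in HEK293 cells carrying TRHR. Test compounds were added 5 min ahead of a 1 nM TRH challenge.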

[17] = target: Thyrotropin-releasing hormone receptor (Homo sapiens) (UniProt P34981); test: qHTS assay to identify small molecule agonists of the thyrotropin-releasing hormone receptor (TRHR) signaling pathway (AID 1346891; calls by dose curve; further: series mostly up to about 58 µM)
Summary of the method: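 Agonist-mode intracellular calcium readout: kinetic fluorescence over 3 min at 1 s intervals after compound addition to TRHR-HEK293 cells (18 h seeded, 2 h dye-loaded at 37 C). Fifteen concentrations, triplicates.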

[18] = target: Acetylcholinesterase (Homo sapiens) (UniProt P22303); test: Acetylcholinesterase (AChE) small molecule antagonists: colormetric cell-based qHTS assay (AID 1347395; calls by dose curve; further: nearly all actives have a fitted effect of over 30% in size; further: potency means the concentration at half of the fitted maximal effect)
Summary of the method: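 Colorimetric readout: DTNB quantifies thiocholine from acetylthiocholine hydrolysed by endogenous AChE of SH-SY5Y cells (2,000/well, plated overnight). Compound pretreatment 30 min, substrate incubation 90 min, both 37 C.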

[19] = target: Cytochrome P450 2D6 (Homo sapiens) (UniProt P10635); test: Cytochrome P450 Family 2 Subfamily D Member 6 (CYP2D6) small molecule antagonists: luciferase reporter qHTS assay (AID 1671196); further: nearly all actives have a fitted effect of over 50% in size; further: potency means the concentration at half of the fitted maximal effect
Summary of the method: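 Read-out is luminescence from luciferin formed by CYP2D6 turnover of a proluciferin substrate, recorded as relative luminescence units. Reactions ran 1 h at room temperature after NADPH regeneration solution was added.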
On the % scale 0 is the no-effect control and ±100 the full control effect.

Sequence of Nuclear receptor subfamily 1 group I member 2 (Homo sapiens) (O75469 whole entry, looked up): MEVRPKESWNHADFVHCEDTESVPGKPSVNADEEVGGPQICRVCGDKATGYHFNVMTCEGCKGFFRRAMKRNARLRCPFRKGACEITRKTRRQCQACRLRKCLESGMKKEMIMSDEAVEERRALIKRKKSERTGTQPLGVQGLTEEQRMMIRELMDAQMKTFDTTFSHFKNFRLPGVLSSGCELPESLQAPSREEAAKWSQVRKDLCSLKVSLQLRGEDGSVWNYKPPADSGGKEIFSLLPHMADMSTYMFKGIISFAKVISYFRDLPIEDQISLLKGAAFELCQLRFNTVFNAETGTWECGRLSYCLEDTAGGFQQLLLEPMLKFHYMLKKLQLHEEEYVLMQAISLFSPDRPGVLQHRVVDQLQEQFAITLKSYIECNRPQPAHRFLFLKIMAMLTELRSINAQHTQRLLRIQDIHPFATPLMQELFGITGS
Sequence of Thyrotropin-releasing hormone receptor (Homo sapiens) (P34981 whole entry, looked up): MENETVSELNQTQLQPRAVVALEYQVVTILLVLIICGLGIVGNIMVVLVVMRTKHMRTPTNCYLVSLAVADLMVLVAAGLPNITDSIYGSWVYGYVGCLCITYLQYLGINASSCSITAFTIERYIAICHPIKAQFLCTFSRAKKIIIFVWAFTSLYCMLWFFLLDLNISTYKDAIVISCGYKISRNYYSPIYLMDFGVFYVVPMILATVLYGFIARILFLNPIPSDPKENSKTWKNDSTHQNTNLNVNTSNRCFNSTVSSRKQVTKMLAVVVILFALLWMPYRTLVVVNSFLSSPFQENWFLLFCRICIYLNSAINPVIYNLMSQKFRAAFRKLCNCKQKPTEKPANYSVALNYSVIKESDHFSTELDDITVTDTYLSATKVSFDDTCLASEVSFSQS
Sequence of Cytochrome P450 2D6 (Homo sapiens) (P10635 whole entry, looked up): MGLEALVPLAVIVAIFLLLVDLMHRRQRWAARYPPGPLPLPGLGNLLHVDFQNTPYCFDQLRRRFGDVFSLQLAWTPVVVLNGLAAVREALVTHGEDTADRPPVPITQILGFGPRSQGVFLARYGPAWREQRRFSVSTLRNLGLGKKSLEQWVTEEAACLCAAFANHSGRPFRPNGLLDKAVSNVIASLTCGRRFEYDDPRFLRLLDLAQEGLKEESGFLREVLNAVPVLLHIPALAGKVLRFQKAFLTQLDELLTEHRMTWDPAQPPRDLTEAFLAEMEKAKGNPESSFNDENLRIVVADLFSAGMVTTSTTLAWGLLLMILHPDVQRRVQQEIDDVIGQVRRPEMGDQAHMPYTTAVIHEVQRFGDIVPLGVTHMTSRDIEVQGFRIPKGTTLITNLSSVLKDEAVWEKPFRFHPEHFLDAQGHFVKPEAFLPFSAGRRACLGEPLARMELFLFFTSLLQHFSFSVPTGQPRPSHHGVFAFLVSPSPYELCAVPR
Sequence of Acetylcholinesterase (Homo sapiens) (P22303 whole entry, looked up): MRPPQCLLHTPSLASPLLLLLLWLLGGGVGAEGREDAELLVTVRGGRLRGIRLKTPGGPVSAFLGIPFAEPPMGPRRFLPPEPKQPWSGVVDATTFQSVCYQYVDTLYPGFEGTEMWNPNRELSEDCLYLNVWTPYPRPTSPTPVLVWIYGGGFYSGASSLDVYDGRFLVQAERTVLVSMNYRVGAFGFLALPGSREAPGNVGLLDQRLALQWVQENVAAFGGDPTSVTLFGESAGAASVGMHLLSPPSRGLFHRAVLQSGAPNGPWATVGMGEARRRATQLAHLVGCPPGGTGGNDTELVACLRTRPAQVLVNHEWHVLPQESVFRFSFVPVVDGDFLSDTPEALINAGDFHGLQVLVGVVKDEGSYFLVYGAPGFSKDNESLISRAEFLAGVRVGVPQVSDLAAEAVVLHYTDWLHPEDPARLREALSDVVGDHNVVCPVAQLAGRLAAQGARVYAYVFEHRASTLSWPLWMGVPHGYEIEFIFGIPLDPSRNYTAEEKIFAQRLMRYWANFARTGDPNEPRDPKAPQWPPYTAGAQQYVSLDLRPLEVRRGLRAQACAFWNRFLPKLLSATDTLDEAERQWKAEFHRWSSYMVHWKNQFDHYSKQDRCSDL
Sequence of Nuclear receptor subfamily 1 group I member 2 (Rattus norvegicus) (Q9R1A7 whole entry, looked up): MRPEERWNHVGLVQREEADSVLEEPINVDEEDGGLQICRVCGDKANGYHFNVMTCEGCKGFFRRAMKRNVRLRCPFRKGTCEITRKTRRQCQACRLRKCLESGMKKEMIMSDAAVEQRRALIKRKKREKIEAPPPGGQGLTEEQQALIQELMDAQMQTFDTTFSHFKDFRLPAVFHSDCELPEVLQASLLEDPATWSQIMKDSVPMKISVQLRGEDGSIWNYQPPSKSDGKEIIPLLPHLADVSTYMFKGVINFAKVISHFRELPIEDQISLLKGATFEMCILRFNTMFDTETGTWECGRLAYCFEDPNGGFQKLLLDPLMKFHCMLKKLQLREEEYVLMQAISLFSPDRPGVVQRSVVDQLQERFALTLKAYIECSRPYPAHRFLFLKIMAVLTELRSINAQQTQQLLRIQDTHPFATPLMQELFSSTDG

CCC12COCN1COC2
inactive: Potency [1] | outcome [2] | Potency [3] | Potency [4] | outcome [5] | Potency [6] | outcome [7] | Potency [8] | Potency [9] | Potency [10] | Potency [11]

C[C@]12CC[C@H]3[C@@H](CC[C@@]45O[C@@H]4C(O)=C(C#N)C[C@]35C)[C@@H]1CC[C@@H]2O
inactive: Potency [1] | outcome [2] | outcome [5] | Potency [6] | Potency [8] | Potency [9] | max activation [12] -0.29% | outcome [13] | Potency [14] | Potency [15] | Potency [10] | Potency [11]

c1ccc2c(c1)oc1ccccc12
inactive: Potency [1] | outcome [2] | Potency [3] | outcome [16] | Potency [17] | Potency [4] | outcome [5] | Potency [6] | outcome [7] | Potency [8] | Potency [9] | Potency [18] | Potency [10] | Potency [11]

Oc1ccccc1Cl
inactive: Potency [1] | outcome [2] | Potency [3] | outcome [16] | Potency [17] | outcome [5] | Potency [6] | outcome [7] | Potency [8] | Potency [9] | Potency [18] | Potency [10] | Potency [11]

CCCN(CCC)N=O
inactive: Potency [1] | outcome [2] | Potency [3] | outcome [16] | Potency [17] | Potency [4] | outcome [5] | Potency [6] | Potency [8] | Potency [9] | Potency [18] | Potency [10] | Potency [11] | Potency [19]

CCCC1COC(Cn2cncn2)(c2ccc(Cl)cc2Cl)O1 (stereo not drawn)
active: Potency [6] 62.3 µM and 68.6 µM | Potency [9] 31.2 µM and 9.69 µM | Potency [19] 32.3 µM and 35.6 µM
inactive: outcome [2] | Potency [3] | outcome [16] | Potency [17] | outcome [5] | Potency [18] | Potency [10] | Potency [11]

Nc1ccc(Oc2ccc(N)cc2)cc1
inactive: Potency [1] | outcome [2] | Potency [3] | Potency [4] | outcome [5] | Potency [6] | outcome [7] | Potency [8] | Potency [15] | Potency [10] | Potency [11]
active: Potency [9] 62 µM | Potency [19] 36.1 µM and 31.7 µM

O=[N+]([O-])c1ccc(Oc2ccc(Cl)cc2Cl)cc1
63.6 µM (active) and inactive: Potency [18]
54.8 µM (active) and inactive: Potency [9]
active: Potency [19] 22.6 µM
inactive: Potency [1] | outcome [2] | Potency [3] | outcome [16] | Potency [17] | Potency [4] | outcome [5] | Potency [6] | outcome [7] | Potency [8] | Potency [10] | Potency [11]

CCNc1nc(NC(C)C)nc(SC)n1
inactive: Potency [1] | outcome [2] | Potency [3] | outcome [16] | Potency [17] | outcome [5] | Potency [6] | outcome [7] | Potency [8] | Potency [10] | Potency [11]
active: Potency [9] 54.8 µM and 24.3 µM

CCCCCOC(=O)c1ccccc1C(=O)OCCCCC
inactive: Potency [1] | outcome [2] | Potency [3] | outcome [16] | Potency [17] | Potency [4] | outcome [5] | Potency [6] | Potency [8] | Potency [9] | Potency [18] | Potency [15] | Potency [10] | Potency [11] | Potency [19]

Nc1ccc(Br)cc1
inactive: outcome [2] | Potency [3] | outcome [16] | Potency [17] | outcome [5] | Potency [6] | outcome [7] | Potency [8] | Potency [9] | Potency [18] | Potency [10] | Potency [11]
27.3 µM (active) and inactive: Potency [1]
